Measured values reported in PubChem BioAssay (NCATS).
Unmarked numbers belong to inactive results. Calls come from the whole dose curve; as a rule, active = well fitted curve in the direction sought with a large enough effect; inconclusive = small, poorly fitted or top-dose-only effect, or another doubt; inactive = no such curve, though single readings can be large; an effect the other way counts as inactive or inconclusive. Records with an inconclusive call do not appear.

Assay: MultiTox-Fluor Cytotoxicity Assay - LYMP1-001 - Live Cells (AID 947);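 note: 0% = DMSO only and full inhibition = tetraoctylammonium bromide control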
Settings: LYMP1-001 lymphoblastoid cells, live-cell protease fluorescence viability; series mostly up to 92.2 µM; activity change, negative = cytotoxicity: at the top concentration

Structure (SMILES) | activity change, negative = cytotoxicity [%]
NC(=O)c1ccccc1O | 7.48
CCCN(CCC)S(=O)(=O)c1ccc(C(=O)O)cc1 | -9.31
O=C(O)c1ccc(S(=O)(=O)N(Cl)Cl)cc1 | 4.78
CCOc1ccc(NC(C)=O)cc1 | -18.2
COc1ccc(C(Cl)=C(c2ccc(OC)cc2)c2ccc(OC)cc2)cc1 | -8.85
COc1ccc(C(=O)c2ccccc2)c(O)c1 | -0.0378

Assay: Cell Viability - LYMP1-002 - Assay at 16 hr (AID 948);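 note: 0% = DMSO alone and full effect = 92 µM tetraoctylammonium bromide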
Settings: LYMP1-002 lymphoblastoid cell viability; series mostly up to 92.2 µM; activity change, negative = cytotoxicity: at the top concentration
Outline: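 LYMP1-002 human lymphoblastoid cells, 2500/well; 5 hr 37 C; cpd 16 hr 37 C; CellTiter-Glo 30 min RT; luminescence (ATP). Concentration-response, Hill-fit AC50. Pos ctrl tetraoctylammonium bromide.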

Structure (SMILES) | activity change, negative = cytotoxicity [%]
NC(=O)c1ccccc1O | -6.12
CCCN(CCC)S(=O)(=O)c1ccc(C(=O)O)cc1 | 0.738
O=C(O)c1ccc(S(=O)(=O)N(Cl)Cl)cc1 | 0.993
CCOc1ccc(NC(C)=O)cc1 | -3.01
COc1ccc(C(Cl)=C(c2ccc(OC)cc2)c2ccc(OC)cc2)cc1 | -16.4
Oc1ccc(Cl)cc1Cc1cc(Cl)ccc1O | -22.6
COc1ccc(C(=O)c2ccccc2)c(O)c1 | -4.1

Assay: MultiTox-Fluor Cytotoxicity Assay - LYMP1-002 - Live Cells (AID 955); note: % is set by controls: 0 for no effect and ±100 for the full control effect
Settings: LYMP1-002 lymphoblastoid live-cell protease fluorescence viability; series mostly up to 46.1 µM; viability change, negative = cytotoxic: at the top concentration
Outline: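 Read-out is live-cell protease activity (cell-permeant GF-AFC substrate, fluorescence Ex/Em=405/510), where a decrease indicates acute toxicity. Human lymphoblastoid cells were treated 16 hours at 37 C in a concentration series, and AC50 values came from standard Hill modelling.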

Structure (SMILES) | viability change, negative = cytotoxic [%]
NC(=O)c1ccccc1O | 1.01
CCCN(CCC)S(=O)(=O)c1ccc(C(=O)O)cc1 | 4.03
O=C(O)c1ccc(S(=O)(=O)N(Cl)Cl)cc1 | 2.63
CCOc1ccc(NC(C)=O)cc1 | -6.03
COc1ccc(C(Cl)=C(c2ccc(OC)cc2)c2ccc(OC)cc2)cc1 | -2.28
Oc1ccc(Cl)cc1Cc1cc(Cl)ccc1O | -28.7
COc1ccc(C(=O)c2ccccc2)c(O)c1 | -0.788

Assay: MultiTox-Fluor Cytotoxicity Assay - LYMP1-002 - Dead Cells (AID 960); note: nearly all actives have a fitted effect of over 60% in size
Settings: LYMP1-002 lymphoblastoid cells, dead-cell protease fluorescence; series mostly up to 46.1 µM; cytotoxicity (dead cells): at the top concentration
Outline: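 LYMP1-002 cells 2500/well; 5 hr 37 C pre-incubation; compound 16 hr 37 C; MultiTox-Fluor reagent 60 min RT; dead-cell fluor Ex/Em 485/520. Norm. to DMSO (0%) vs 15 uM tetraoctylammonium bromide (100%); Hill AC50.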

Structure (SMILES) | cytotoxicity (dead cells) [%]
NC(=O)c1ccccc1O | -2.72
CCCN(CCC)S(=O)(=O)c1ccc(C(=O)O)cc1 | 25.3
O=C(O)c1ccc(S(=O)(=O)N(Cl)Cl)cc1 | 12.8
CCOc1ccc(NC(C)=O)cc1 | 10.9
COc1ccc(C(Cl)=C(c2ccc(OC)cc2)c2ccc(OC)cc2)cc1 | 12.6
Oc1ccc(Cl)cc1Cc1cc(Cl)ccc1O | 29.5
COc1ccc(C(=O)c2ccccc2)c(O)c1 | 13.6

Assay: MultiTox-Fluor Cytotoxicity Assay - LYMP1-003 - Dead Cells (AID 961); note: nearly all actives have a fitted effect of over 70% in size
Settings: LYMP1-003 lymphoblastoid cells, dead-cell protease fluorescence; series mostly up to 92.2 µM; cytotoxicity (dead cells): at the top concentration
Outline: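 LYMP1-003 human lymphoblastoid cells (2500/well) exposed to compound 16 h at 37 C in complete medium; dead-cell protease read with bis-AAF-R110 fluorescence (Ex/Em 485/520) after 60 min at room temperature. Normalized to DMSO and 15 uM tetraoctylammonium bromide; AC50 from Hill fit.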

Structure (SMILES) | cytotoxicity (dead cells) [%]
NC(=O)c1ccccc1O | -5.28
CCCN(CCC)S(=O)(=O)c1ccc(C(=O)O)cc1 | 2.22
O=C(O)c1ccc(S(=O)(=O)N(Cl)Cl)cc1 | -10.2
CCOc1ccc(NC(C)=O)cc1 | -1.21
COc1ccc(C(Cl)=C(c2ccc(OC)cc2)c2ccc(OC)cc2)cc1 | 16.9
COc1ccc(C(=O)c2ccccc2)c(O)c1 | 0.197

Assay: MultiTox-Fluor Cytotoxicity Assay - LYMP1-003 - Live Cells (AID 962);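 note: 0% = DMSO only and full loss = 92 µM tetraoctylammonium bromide; cytotoxic hits lower the live-cell protease signal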
Settings: LYMP1-003 lymphoblastoid cells, MultiTox-Fluor live-cell protease fluorescence; series mostly up to 92.2 µM; activity change, negative = fewer live cells: at the top concentration
Outline: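 qHTS, 1536-well; 2500 cells/well LYMP1-003; 5 hr 37 C settle; cpd 16 hr 37 C; MultiTox-Fluor reagent 60 min RT; live-cell protease fluor. 405/510; Hill-fit AC50; tetraoctylammonium bromide pos. ctrl.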

Structure (SMILES) | activity change, negative = fewer live cells [%]
NC(=O)c1ccccc1O | -3.27
CCCN(CCC)S(=O)(=O)c1ccc(C(=O)O)cc1 | -7.52
O=C(O)c1ccc(S(=O)(=O)N(Cl)Cl)cc1 | -0.927
CCOc1ccc(NC(C)=O)cc1 | -0.401
COc1ccc(C(Cl)=C(c2ccc(OC)cc2)c2ccc(OC)cc2)cc1 | -2.31
Oc1ccc(Cl)cc1Cc1cc(Cl)ccc1O | -36.6
COc1ccc(C(=O)c2ccccc2)c(O)c1 | -4.82
